D1 antag – Antagonist of Human D 1 Dopamine Receptor: qHTS. HEK293 TREx D1 cells, calcium flux, dopamine EC80; hits give low values. D(1A) dopamine receptor (Homo sapiens), P21728. activity change, negative = inhibition, % at 10 µM. hit rate 3.2% among 360,000; in the data active means activity change below about -30%; further: on the % scale 0 is the no-effect control and ±100 the full control effect
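Kinetic fluorescence of a calcium dye serves as the read-out. D1-expressing Hek293 Trex cells, induced overnight at 30 C, are exposed to compound for 180 s before an EC80 dopamine addition, then read 180 s further.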
Eya2 inh – qHTS Assay for Inhibitors of the Phosphatase Activity of Eya2; recombinant Eya2, OMFP fluorescence dephosphorylation (OMFP is methylfluorescein phosphate); Potency, µM (highest dose often 76.9 µM), for the others: top-dose activity, negative = inhibition, most hits filed as inhibitors; hit rate 0.006% among 330,000; further: potency means the concentration at half of the fitted maximal effect; on the % scale 0 is the no-effect control and ±100 the full control effect
Target sequence (O00167 whole entry, looked up): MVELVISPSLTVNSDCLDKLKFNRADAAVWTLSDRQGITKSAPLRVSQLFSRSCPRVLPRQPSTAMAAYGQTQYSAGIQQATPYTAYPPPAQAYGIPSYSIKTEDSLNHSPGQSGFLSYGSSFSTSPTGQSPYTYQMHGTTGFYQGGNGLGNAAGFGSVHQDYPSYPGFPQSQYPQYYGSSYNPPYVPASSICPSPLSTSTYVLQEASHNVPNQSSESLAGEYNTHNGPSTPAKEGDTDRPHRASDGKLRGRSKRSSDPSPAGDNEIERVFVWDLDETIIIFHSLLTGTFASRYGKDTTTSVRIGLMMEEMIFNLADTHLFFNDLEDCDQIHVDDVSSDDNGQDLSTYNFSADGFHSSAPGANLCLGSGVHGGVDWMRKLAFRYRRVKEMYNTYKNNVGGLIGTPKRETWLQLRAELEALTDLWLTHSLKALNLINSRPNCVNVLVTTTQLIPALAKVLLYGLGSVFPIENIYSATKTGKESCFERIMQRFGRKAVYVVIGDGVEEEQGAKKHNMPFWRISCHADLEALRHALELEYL
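Eya2 (0.2 uM) preincubated 10 min at ambient with compound, then OMFP substrate added at 50 uM; 10 min reaction in 50 mM HEPES pH 7.5, 50 mM NaCl, 5 uM MgCl2, 0.05% BSA, 1 mM DTT. Fluorescence read at Ex 485/Em 525 nm.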
GALK inh – qHTS Assay for Inhibitors of Human Galactokinase (GALK) | hit rate 0.007% among 270,000 | Purified GALK, Kinase-Glo residual ATP luminescence | Potency, µM (highest dose often 57.5 µM), inactives show at the top dose activity change, negative = inhibition, most hits filed as inhibitors; further: potency means the concentration at half of the fitted maximal effect; on the % scale 0 is the no-effect control and ±100 the full control effect
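5 nM enzyme, 35 uM ATP, 100 uM galactose, 20 mM HEPES pH8.0, 5 mM MgCl2; 1 h RT; residual ATP by Kinase-Glo Plus luminescence, qHTS format.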
D1 potentiator – Potentiators of Human D1 Dopamine Receptor: qHTS; D(1A) dopamine receptor (Homo sapiens), P21728; HEK293 TREx D1 cells, calcium flux, dopamine EC20 potentiation; potentiation, % at 10 µM; hit rate 0.036% among 360,000; in the data active means potentiation above about 30%; further: 0% is about no effect
D1 agonist – Allosteric Agonists of the Human D1 Dopamine Receptor: qHTS; hit rate 1% among 360,000; D(1A) dopamine receptor (Homo sapiens), P21728; HEK293 T-REx D1 cells, calcium flux, agonist mode; activation, % at 2 µM; in the data active means activation above about 30%; further: 0% is about no effect
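Tetracycline-induced HEK293 TREx D1 cells, force-coupled to calcium signalling, were dye-loaded with a no-wash calcium kit. Compound was pin-added after a 10 s baseline. Fluorescence was read kinetically at 1 cycle/s for 180 s, with calcium rises flagged as agonism.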
USP2a inh – qHTS Assay for Inhibitors of Ubiquitin-specific Protease USP2a Using CHOP2 as the Reporter; Ubiquitin carboxyl-terminal hydrolase 2 (Homo sapiens), O75604; USP2 core, Ub-CHOP2 coupled fluorogenic reporter, 485/531; Potency, µM (highest dose often 38.3 µM), for the others: at the highest dose activity change, negative = inhibition, actives largely listed as inhibitors; hit rate 0.01% among 330,000; AID 463254, 2010;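 further: potency means the concentration at half of the fitted maximal effect; plate controls were DMSO wells for no effect and full inhibition by NEM control for full effect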
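USP2 core (10nM final) preincubated 30min RT with compound in 20mM Tris-HCl pH 8.0, 2mM CaCl2, 2mM beta-mercaptoethanol, 0.05% CHAPS; 25nM Ub-CHOP2 plus 25nM reporter substrate added, fluorescence (Ex485/Em531) read after 60min.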
* marks the source's active call; other numbers are inactive results; ? = inconclusive; . = not tested or not shown; [ ] = remark or other dose. Hits are enriched below; roughly 3.9% of the tested compounds scored in any of these assays. Unless noted, the call rests on the fitted dose curve; in most records, active means well fitted inhibition curve with a large enough effect; inconclusive means small, poorly fitted or top-dose-only effect, or effect the other way; inactive means flat fitted curve, though single readings scatter.

SMILES	D1 antag	Eya2 inh	GALK inh	D1 potentiator	D1 agonist	USP2a inh
CCc1c(C(=O)NCCc2ccc(N3CCCCC3)cc2)[nH]c2ccc(Cl)cc12	.	-9%	.	.	.	.
Nc1nc(CN2CCN(Cc3ccccc3)CC2)nc(Nc2ccccc2)n1	-38*	8%	0%	0	2	1%
COc1ccccc1NC(=O)/C(C#N)=C/c1ccncc1	-13	-2%	-3%	-4	17	0%
O=S(=O)(c1ccc2c(c1)OCCO2)N1CCN(S(=O)(=O)c2ccc3nc(Cl)c(Cl)nc3c2)CC1	-20	.	.	5	4	.
CCCN1CCN(CCNC(=O)Nc2ccccc2OCC)CC1	10	.	.	0	0	.
COC(=O)c1ccccc1NC(=O)c1ccc(F)cc1F	2	.	.	-7	12	.
CC(=O)c1sc(NC(=O)C2(F)C(F)(F)C(F)(F)C(F)(F)C(F)(F)C2(F)F)nc1C	-35*	17%	2%	4	23	1%
C=CCn1c(=O)/c(=C/c2ccc(C)o2)s/c1=C(/C#N)C(=O)c1ccccc1	-3	0%[15.4 µM]	2%	-6	58*	0%
C[C@H](NC(=O)c1nc[nH]c1C(=O)N[C@@H](Cc1ccccc1)C(=O)OC(C)(C)C)C(=O)OCc1ccccc1	4	-10%	.	-2	6	0%
CCOC(=O)C(Cc1ccccc1)NC(=O)CCc1nnc2ccc(N3CCCC3)nn12 (configuration not stated)	-3	10%	0%	1	1	3%
Cn1c2ccccc2c(=O)c2c(=O)n(C3CCCCC3)c(-c3ccco3)nc21	-3	-7%	0%	-9	106*	-6%
Cc1cc(C)n2nc(SCC(=O)N/N=C/c3ccccn3)nc2n1	-36*	3%	.	1	1	1%
Cc1[nH]c2ccccc2c1SCC(=O)N1CCOCC1	5	2%	0%	3	2	4%
Cc1cc(/C=N/NC(N)=S)c(C)n1-c1ccc(Br)cc1	-49*	-3%	0%	-17	5	-3%
O=[N+]([O-])c1cc(/C=N\O)ccc1Oc1ccc(F)cc1	-53*	-4%	2%	-4	1	2%
CCCc1nc2ccccc2c(C(=O)OCC(=O)Nc2cccc(S(=O)(=O)N3CCOCC3)c2)c1CC	-34*	1%	.	-7	8	-5%
CC(OC(=O)CCCN=C1NS(=O)(=O)c2ccccc21)C(=O)Nc1ccccc1F (configuration not stated)	-39*	12%	.	-12	3	1%
Cc1cc(=O)n(CC(=O)N2CCN(c3ccccc3F)CC2)c2c1c(C)nn2C	-30*	.	.	-6	10	.
COc1ccc2c(C)c(CC(=O)NCc3ccc(C)cc3)c(=O)oc2c1OC	-12	.	.	-1	0	.
Nn1cnc2c([nH]c3ccccc32)c1=O	-32*	2%	-2%	0	2	3%
CCOC(=O)C1=C(O)/C(=C\c2ccc(OC)c(OC)c2)N=C1C	6	-16%	1%	-7	0	-1%
COc1ccc(C)cc1Nc1nc(N)c2ccccc2n1	-36*	16%	-5%	-17	2	2%
CCOC(=O)C1=C(C)N=c2s/c(=C\c3ccc(OCC(=O)O)cc3)c(=O)n2C1c1ccccc1 (configuration not stated)	13	1%	-9%	3	8	-3%
CC(C)(CNC(=O)Cc1ccc(Br)cc1)N1CCOCC1	-37*	14%	-2%	-8	1	0%
Cc1ccc(N2C(=O)CSC23C(=O)N(CC(=O)Nc2ccc(C(C)C)cc2)c2ccccc23)cc1C (configuration not stated)	11	.	.	-2	2	.
SMILES	D1 antag	Eya2 inh	GALK inh	D1 potentiator	D1 agonist	USP2a inh
CCOC(=O)c1c(Nc2ccc(C)cc2)nnc(-c2ccccc2)c1-c1ccccc1	11	.	.	0	-1	.
Cc1cc(C)c2oc(C(=O)Nc3sc4c(c3C(=O)NCc3ccco3)CCC4)cc(=O)c2c1	-22	.	.	-1	-1	.
COc1ccc(-c2nc(CN3CCC(C(=O)NCc4ccc(F)cc4)CC3)c(C)o2)cc1OC	-1	.	.	-3	0	.
CC(=O)c1csc(-c2ccccc2)n1	-55*	-1%	-1%	-9	-1	-1%
Cc1ccc2nc(/C(C#N)=C/c3ccc(-c4ccccc4C(=O)O)o3)[nH]c2c1	-10	?	-16%	-5	49*	9%
Cc1ccc(OCC(=O)Nc2ccc(S(=O)(=O)N3CCCC3)cc2)cc1	3	-12%	9%	1	4	1%
CCc1cccc(C)c1NC(=O)c1cccnc1	-32*	-1%	7%	-5	3	-2%
O=C(CSC(=S)N1CCCC1)N1CCN(S(=O)(=O)c2cccc(F)c2)CC1	-16	25%	.	-6	1	1%
Cc1[nH]c2ccccc2c1/C=N/NC(=O)c1cc(-c2ccncc2)nc2ccccc12	-43*	-27%	-7%	-17	1	0%
CCc1cccc(C)c1NC(=O)C1CC(=O)N(C2CCCC2)C1 (configuration not stated)	-46*	2%	.	0	2	1%
COc1ccc(-n2c(Cc3cccn3C)nnc2SCC(=O)Nc2cccc(OC)c2)cc1	7	-3%	-1%	3	0	0%
COc1cc(OC)cc(C(=O)NC(C(=O)NNC(=O)c2ccc(C)cc2)C(C)C)c1 (configuration not stated)	15	8%	.	5	1	1%
CCCCCn1c(=O)c(F)cn(Cc2ccc(OC)c([N+](=O)[O-])c2)c1=O	8	-5%	-2%	-1	1	-1%
COc1ccc(/C(C)=N/NC(=O)c2cc(-c3cccnc3)nc3ccccc23)cc1	6	-7%	0%	-4	-1	5%
CN(Cc1ccccc1)C(=O)CSc1nc2ccccc2n1Cc1ccccc1F	2	.	.	0	7	.
O=C(c1ccc(CS(=O)Cc2ccc(Cl)cc2)o1)N1CCN(c2ccc(F)cc2)CC1 (configuration not stated)	-36*	-5%	2%	-9	17	-4%
CCc1ccc(-c2cc(C)no2)cc1S(=O)(=O)NCCCN1CCN(c2ccccc2)CC1	-67*	2%	-9%	-6	17	-1%
CCCOc1ccc(OC(=O)c2c(-c3ccccc3Cl)noc2C)cc1	-6	.	.	-1	11	.

High-throughput results: PubChem BioAssay, National Center for Advancing Translational Sciences (NCATS)
